# Among all 77,000 compounds or so, about 4,600 (6%) were called active. Another 1% or so got no clear call; they are omitted. The sample as a whole holds a higher share of actives than the screen did. Unmarked numbers belong to inactive results.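 The calls were made as follows: active = mean inhibition above about 93%, with at least 55% of replicates each passing it (limit read from the data, passing the limit was not always enough); inconclusive = only one of those two conditions holds; inactive = neither condition holds.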
# Assay: growth inhibition of T. cruzi in host fibroblasts – cell-based, beta-gal Tulahuen parasites, NIH3T3 host, luminescence, primary screen (AID 624255)
# Conditions: T. cruzi beta-gal in NIH3T3, GalScreen luminescence, 90 h; at 8.34 µM; hits give high values
row,Compound,inhibition
1,C[C@H](CO)N1C[C@H](C)[C@H](CN(C)C(=O)Nc2ccc3c(c2)OCO3)Oc2ncc(C#Cc3cccc(F)c3)cc2C1=O,100% (active)
2,C[C@@H]1CCCCO[C@@H](CN(C)CC2CC2)[C@@H](C)CN([C@H](C)CO)C(=O)c2cc(NC(=O)C3CCCCC3)ccc2O1,89%
3,Cc1ccccc1S(=O)(=O)N[C@@H]1CC[C@@H](CCNS(=O)(=O)c2cccc(F)c2)O[C@H]1CO,22%
4,O=C([C@H]1[C@H](CO)[C@H]2Cn3c(ccc(C4=CCCCC4)c3=O)[C@@H]1N2)N1CCCCC1,60.4%
5,CO[C@@H]1CN(C)C(=O)c2cc(NS(=O)(=O)c3cn(C)cn3)ccc2OC[C@@H](C)NC[C@H]1C,-12.5%
6,CCNC(=O)Nc1ccc2c(c1)C(=O)N(C)[C@H]1CC[C@@H](CC(=O)N[C@H](C)c3ccccc3)O[C@@H]1CO2,13.7%
7,O=C(CN1CCOCC1)N1CCCCN2[C@H](C1)[C@H](c1ccc(-c3ccccc3F)cc1)[C@@H]2CO,26.1%
8,CC(C)NC(=O)N1[C@H](C#N)[C@@H](c2ccc(-c3ccc(F)cc3)cc2)[C@H]1CO,34.6%
9,CCC(=O)N(C)C[C@H]1Oc2cc(C#CC3CC3)ccc2S(=O)(=O)N([C@@H](C)CO)C[C@@H]1C,3.97%
10,CCCC#Cc1cnc2c(c1)C(=O)N([C@H](C)CO)C[C@@H](C)[C@@H](CN(C)C(=O)Nc1ccccc1F)O2,11.2%
11,C[C@@H]1CN([C@H](C)CO)S(=O)(=O)c2ccc(C3=CCCC3)cc2O[C@H]1CN(C)Cc1ccccc1F,118% (active)
12,CC(=O)N1CCCCN2[C@H](CO)[C@H](c3ccc(-c4ccccc4)cc3)[C@@H]2C1,72.8%
13,C[C@@H]1CCCCO[C@H](CN(C)C(=O)c2ccccc2)[C@@H](C)CN([C@H](C)CO)C(=O)c2cc(NC(=O)Nc3cccc4ccccc34)ccc2O1,-46.1%
14,CO[C@H]1CN(C)C(=O)c2cc(NS(C)(=O)=O)ccc2OC[C@@H](C)N(C)C[C@@H]1C,13.7%
15,N#Cc1cccc(-c2ccc([C@H]3[C@@H](CO)N4CCCCN(C(=O)Nc5ccccc5)C[C@H]34)cc2)c1,75.3%
16,N#C[C@@H]1[C@@H](c2ccccc2)[C@@H](CO)N1C(=O)Cc1ccccc1,105% (active)
17,O=C(C1CCC1)N1CCCCN2[C@H](C1)[C@@H](c1ccc(C#CC3CCCC3)cc1)[C@@H]2CO,86.9%
18,COc1ccc(S(=O)(=O)N(C)C[C@@H]2OCCCC[C@H](C)Oc3ccc(NC(=O)Nc4ccccc4)cc3C(=O)N([C@@H](C)CO)C[C@H]2C)cc1,37.1%

# From PubChem BioAssay AID624255 (Broad Institute, 2012)
